Laboratory results taken from PubChem BioAssay AID489036 (National Center for Advancing Translational Sciences (NCATS), 2010).
Results filed as inconclusive are left out. Active and inactive are the calls of the source. Calls follow the shape of the dose curve; as a rule, active = well fitted inhibition curve with a large enough effect; inconclusive = small, poorly fitted or top-dose-only effect, or effect the other way; inactive = flat fitted curve, though single readings scatter.

Experiment: VP16 selectivity assay for inhibitors of ROR gamma transcriptional activity
Description: NIH Molecular Libraries Probe Production Network [MLPCN] NIH Chemical Genomics Center [NCGC] MLPCN Grant: R03 DA026211-01 Assay Provider: Dan Littman, New York University Assay Overview: The retinoic acid-related orphan receptor (ROR) gamma is a transcription factor that has a central role in the differentiation of Th17 cells, a subset of T helper cells that secrete the inflammatory cytokines IL-17, IL-17F, and IL-22. Th17 cells have been implicated in graft versus host disease, autoimmune disease and asthma. ROR gamma is induced in naive T helper cells in the presence of TGF-beta combined with IL-6, IL-21, or IL-23, and thereafter directs the expression of the Th17 lineage cytokines. […] Small molecule inhibitors that inhibit components common to the RORgt and VP16 assays, such as the Gal4 DNA binding domain or the UAS luciferase reporter, will be active in both assays and thus scored as nonspecific.
Assay Protocol Summary: For screening, 600 cells in 4 uL/well were dispensed into white solid 1536-well plates (Grenier) using a solenoid-based dispenser. […] After addition of 1.5 uL Photinus luciferase detection reagent, the plates were incubated 10 min at ambient temperature and then read by an ViewLux (Perkin Elmer) to detect luminescence.

Row | Structure (SMILES) | outcome
1 | CC1OC(O[C@@H]2C(O)CC(O[C@@H]3C(O)C[C@@H](OC4CC[C@@]5(C)C6CC[C@]7(C)C(C8=CC(=O)OC8)C(O)C[C@@]7(O)[C@H]6CC[C@@H]5C4)OC3C)OC2C)CC(O)C1O (some centres not stated) | inactive
2 | CO[C@H]1[C@@H](O)CC(OC2[C@@H](O)CC(OC3[C@@H](O)C[C@H](OC4CC[C@@]5(C)C(CCC6C5CC(O)[C@]5(C)[C@H](C7=CC(=O)OC7)CCC65O)C4)O[C@@H]3C)O[C@@H]2C)O[C@@H]1C (some centres not stated) | inactive
